# Tb PFK inh-1 = T. brucei PFK enzyme inhibition. O15648. T. brucei PFK, ADP-Glo luminescence. Potency, µM (titrated, usually from 57.5 µM), inactives show at the highest dose activity, negative = inhibition, most hits filed as inhibitors. hit rate 0.17% among 330,000;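 also: potency is read from the fitted curve at half-maximal effect; 0% = uninhibited 1x PFK enzyme wells and -100% = no-enzyme wells; nearly all actives have a fitted effect of over 60% in size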
# Target sequence (O15648 whole entry, looked up): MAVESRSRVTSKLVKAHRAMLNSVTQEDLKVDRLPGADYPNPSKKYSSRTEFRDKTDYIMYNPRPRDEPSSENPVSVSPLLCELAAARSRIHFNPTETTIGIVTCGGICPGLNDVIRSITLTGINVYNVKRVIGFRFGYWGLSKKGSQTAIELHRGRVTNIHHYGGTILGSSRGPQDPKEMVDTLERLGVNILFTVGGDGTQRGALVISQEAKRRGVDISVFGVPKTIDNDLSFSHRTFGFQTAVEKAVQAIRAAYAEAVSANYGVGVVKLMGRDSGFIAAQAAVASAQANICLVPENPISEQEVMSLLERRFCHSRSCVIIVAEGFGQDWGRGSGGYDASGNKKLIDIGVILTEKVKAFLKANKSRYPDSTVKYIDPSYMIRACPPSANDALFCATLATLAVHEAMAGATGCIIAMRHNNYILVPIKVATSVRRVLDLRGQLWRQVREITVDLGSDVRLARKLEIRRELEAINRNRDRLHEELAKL
#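 In TEA buffer at pH 8.0 with 5 mM MgCl2, enzyme (1.25 nM) converted F6P (0.5 mM) and ATP (0.1 mM) for 45 min at room temperature. ADP product was read by luciferase luminescence.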
# a7 integrin act = integrin-mediated muscular dystrophy alleviation activation | alpha7betagal myoblasts, beta-gal FDG fluorescence, 48 h | Potency, µM (series often up to 38.3 µM), without a hit: top-dose activation, usual class: activators | hit rate 0.064% among 350,000 | AID 624291;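 also: potency is read from the fitted curve at half-maximal effect; 100% = response of the positive control SU9516; nearly all actives have a fitted effect of over 60% in size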
#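 Alpha7betagal+/- myoblasts (passage 13) were plated 16-24 hr, then exposed to compounds (1:260 dilution of DMSO stock) for 48 hours at 37C. After MPER lysis, β-galactosidase reporter activity was read as FDG fluorescence (ex 480/em 540) after 30 minutes.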
# IL-2 act = activators of IL-2 | IL-2 activation reporter assay, cell-based qHTS; stimulated with anti-CD3/CD4/CD28 beads; in transgenic mouse T cells | activation, % (series mostly up to about 46 µM) | hit rate 0.065% among 360,000; in the data active = activation above about 50%; inconclusive = mostly about 30% to 49%; also: 0% is about no effect
#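 Quantitative HTS in unstimulated transgenic mouse T cells, with memory T cells as non-tolerant control and PMA/ionomycin as tolerance-bypass control. Compound pretreatment lasted 60 minutes before 18 h bead stimulation; EGFP/DsRed fluorescence read.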
# A-T KAP1 phos = candidate therapy for ataxia-telangiectasia. AID 485349. F2112 A-T fibroblasts, KAP-1 phosphorylation AlphaLISA; neocarzinostatin DNA damage 30 min before lysis. Potency, µM (highest dose often 57.5 µM), for the others: top-dose activation, hits mostly activators. hit rate 0.19% among 320,000; also: potency is read from the fitted curve at half-maximal effect; % of control where 0% means no effect; nearly all actives have a fitted effect of over 45% in size
#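 ATM-like activity read as KAP-1 phosphorylation via AlphaLISA donor/acceptor antibody pairs after lysis and 6 hr at 25C. Cells were ATM-null patient fibroblasts (F2112, hTERT), dosed 60 min, then exposed to the DSB inducer NCS for 30 min.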
# PKM2 activator = activators of human pyruvate kinase M2. P14618. purified PKM2, Kinase-Glo ATP luminescence, activation; response scale: 0% is enzyme alone, no compound. Potency, µM (highest dose often 57.5 µM), for the others: top-dose activation, actives largely listed as activators. hit rate 0.34% among 260,000. AID 1631; also: potency is read from the fitted curve at half-maximal effect; % is scaled to controls: 0 for no effect and ±100 for the full control effect; nearly all actives have a fitted effect of over 55% in size
#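 Purified hPK-M2 (>95%) run at intermediate activity with 0.1 mM ADP and 0.5 mM PEP in 50 mM imidazole pH 7.2, KCl, MgCl2; 1 h room temperature. ATP formed read by Kinase-Glo luminescence; normalized to uninhibited and no-enzyme controls.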
# TCR act = activators of T cell receptors; primary human leukocytes, anti-CD3, IL-2 HTRF, 48 h; Potency, µM (titrated, usually from 9.22 µM), for the others: at the highest dose activation of IL-2 secretion, usual class: activators; 330,000 tested, under 10 active; AID 504894; also: % of control where 0% means no effect
#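 IL-2 release read by HTRF sandwich (Eu cryptate donor, d2 acceptor, 665 nm emission) after 48 hr exposure of primary human leukocytes to compound together with anti-CD3 beads in the absence of co-stimulatory signals.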
# TbPFK ATP = Tb phosphofructokinase inhibition, orthogonal luminescence; shares compounds with Tb PFK inh-1; hit rate 47% among 1,100; Tb PFK enzyme, ATP depletion, Kinase-Glo Plus luminescence; Potency, µM (series often up to 57.5 µM), for inactives: at the top dose inhibition; calls by dose curve; also: potency is read from the fitted curve at half-maximal effect; nearly all actives have a fitted effect of over 60% in size
# Tb PFK inh-2 = validation of T. brucei phosphofructokinase inhibitors | AID 504637 | shares compounds with Tb PFK inh-1 | Potency, µM (highest dose often 57.5 µM), inactives show at the highest dose activity change, negative = inhibition, actives largely listed as inhibitors | purified T. brucei PFK, ADP-Glo luminescence, 45 min | hit rate 41% among 1,100;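 also: potency is read from the fitted curve at half-maximal effect; plate controls were full PFK enzyme control for no effect and no enzyme control for full effect; nearly all actives have a fitted effect of over 60% in size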
# * hit, by the source's call; ? = inconclusive; · = no result given; [ ] = dose if it differs, or a comment. In the library only some 0.69% were active in any assay of this set; here they are far more common. Unless noted, calls follow the shape of the dose curve; as a rule, active = well fitted curve in the direction sought with a large enough effect; inconclusive = small, poorly fitted or top-dose-only effect, or another doubt; inactive = no such curve, though single readings can be large; an effect the other way counts as inactive or inconclusive.
SMILES,Tb PFK inh-1,a7 integrin act,IL-2 act,A-T KAP1 phos,PKM2 activator,TCR act,TbPFK ATP,Tb PFK inh-2
CN1C(=O)C(=Cc2ccccc2OS(=O)(=O)c2ccccc2)C(=O)N(C)C1=O,10%,27%,-3,2%,9%,-1%,·,·
CN1CN(c2cccc([N+](=O)[O-])c2)CN=C1N[N+](=O)[O-],27µM*,27%,1,4%,-19%,3%,?,?
CCOc1cc2c(cc1OCC)-n1cccc1C(c1cccc(OCC)c1O)NC2 (stereo unspecified),1%,-36%,3,-8%,·,4%,·,·
CCNS(=O)(=O)c1ccc(NC(=O)Cn2cc([N+](=O)[O-])cn2)cc1,12µM*,-11%,-1,-1%,-26%,1%,12µM*,?
O=[N+]([O-])c1cccc(O)c1,-15%,·,0,8%,·,-2%,·,·
CC(C)(C)n1nnnc1C(c1cccs1)N1CCC2(CC1)C(=O)NCN2c1ccccc1 (stereo unspecified),·,·,1,·,·,·,·,·
C[C@@H]1CN([C@H](C)CO)C(=O)CCCn2nncc2CO[C@@H]1CN(C)C(=O)Oc1ccc2ccccc2c1,·,11%,-2,·,·,·,·,·
Cc1cc(NC(=O)Nc2ccc(Cl)c(Cl)c2)n(-c2ccccc2)n1,19µM*,-26%,-4,10%,3%,-5%,?,-14%
CN(C)c1ccc(/C=N\NC(=O)c2ccc(Cn3cc(Cl)cn3)cc2)cc1,12µM*,8%,0,2%,-1%,-4%,2.7µM*,3.4µM*
NCCOc1ccccc1Cc1ccccc1,19µM*,-46%,0,·,-5%,2%,?,?
FC(F)(F)c1ccc(-c2ccc3c(c2)CNCc2cnnn2-3)cc1,·,·,-1,·,·,·,·,·
COc1ccccc1CCNCc1cc2c(cc1[N+](=O)[O-])OCO2,1%,14%,-3,7%,2%,6%,·,·
Cc1cc(O)c(-c2cc(O)c(C)cc2O)cc1O,12µM*,-62%,-1,-19%,-35%,5%,3µM*,8.5µM*
O=C(CSc1nnc(CNc2ccc(F)cc2)o1)N1CCCc2ccccc21,27µM*,-12%,-3,0%,2%,·,12µM*,27µM*
C[C@]12CCC3C(CC[C@H]4C[C@@H](O)[C@H](O)C[C@]34C)C1CC[C@@H]2O (stereo partly specified),-6%,0%,0,3%,·,0%,·,·
C[C@]12CCC3C(CC[C@H]4C[C@@H](O)CC[C@]34C)C1=CC[C@@H]2O (stereo partly specified),·,-7%,-3,·,·,·,·,·
O=C(COC(=O)c1cc2c(s1)CCC2)Nc1ccc(F)cc1,11µM*,12%,-2,13%,10%,0%[46.1 µM],?,?
Cc1c(C(=O)OCc2ccccc2)[nH]c2c1C(=O)CC(c1ccco1)C2 (stereo unspecified),?,?,-4,-7%,?,5%,?,?
O=C1/C(=C/c2ccc(O)c(O)c2)Oc2cc(O)ccc21,?,-19%,4,-38%,2%,-8%,-29%,?
S=c1[nH]nc(-c2cccnc2)n1/N=C/C=C/c1ccco1,30µM*,23%,-1,-4%,?,-6%,6µM*,?
O=C(CN1C(=O)/C(=C2\SC(=S)N(CCS(=O)(=O)O)C2=O)c2ccccc21)Nc1cccc(Br)c1,27µM*,30%,0,-16%,?,6%,4.3µM*,7.6µM*
O=[N+]([O-])c1ccc(N2CCN(C(=S)c3cccc([N+](=O)[O-])c3)CC2)cc1,19µM*,-13%,-1,0%,-2%,5%,9.5µM*,24µM*
O=C1NC(=O)N(CCNc2ncc(C(F)(F)F)cc2Cl)C(=O)C1/C=N/OCc1c(F)cccc1Cl (stereo unspecified),0%,3%,-3,-3%,1%,0%,·,·
